BAZ2B block: BAZ2B (human) inhibition. hit rate 4.4% among 360,000. Potency, µM (highest dose often 114 µM), for inactives: at the top dose activity change, negative = inhibition, actives largely listed as inhibitors. AlphaScreen BAZ2B-H3K14Ac peptide displacement. Q9UIF8; note: potency is the fitted concentration of half-maximal effect; % is set by controls: 0 for no effect and ±100 for the full control effect; nearly all actives have a fitted effect of over 60% in size
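Compounds, titrated to a top concentration of 110 uM, were incubated 30 min at room temperature with preformed BAZ2B/acetyl-K14 H3 peptide complex (50 nM each). Proximity signal was measured by AlphaScreen after 20 min with beads.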
JMJD2A Tudor inh: JMJD2A Tudor domain (human) inhibition. AlphaScreen JMJD2A-Tudor / H3K4me3 peptide binding. AID 504339. hit rate 4.4% among 390,000. Potency, µM (highest dose often 114 µM), for inactives: at the top dose activity change, negative = inhibition, hits mostly inhibitors. O75164; note: potency is the fitted concentration of half-maximal effect; % is set by controls: 0 for no effect and ±100 for the full control effect; nearly all actives have a fitted effect of over 50% in size
G9a inh: inhibitors of human histone lysine methyltransferase G9a. Q96KQ7. G9a H3K9 monomethylation, AlphaScreen, 2 h. Potency, µM (series often up to 102 µM), for inactives: at the top dose activity, negative = inhibition, hits mostly inhibitors. hit rate 8.8% among 350,000; note: potency is the fitted concentration of half-maximal effect; % is set by controls: 0 for no effect and ±100 for the full control effect; nearly all actives have a fitted effect of over 75% in size
Target sequence (Q96KQ7 913-1193 limits assumed): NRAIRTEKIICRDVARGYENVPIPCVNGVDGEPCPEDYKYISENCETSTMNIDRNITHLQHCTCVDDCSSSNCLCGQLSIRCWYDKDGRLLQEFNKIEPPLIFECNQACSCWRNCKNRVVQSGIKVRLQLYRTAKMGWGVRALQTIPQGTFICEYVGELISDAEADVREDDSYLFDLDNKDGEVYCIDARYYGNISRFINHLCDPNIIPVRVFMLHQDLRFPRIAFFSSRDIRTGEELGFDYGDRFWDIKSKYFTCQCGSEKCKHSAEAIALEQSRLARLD
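Readings reflect AlphaScreen signal from monomethyl-H3K9 antibody detection. HMT at 20 nM; substrate b-H3K9 500 nM; cofactor SAM 20 uM; 2 h RT reaction; compounds tested as titrations in qHTS with 15 min preincubation.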
Six1-Eya2 inh: Six1/Eya2 interaction inhibition; activity change, % (test concentration not listed); Q15475+O00167; AlphaScreen GST-Six1/His-Eya2 binding, biochemical; stronger effect = lower value; hit rate 0.56% among 360,000; in the data active = activity change below about -65%; inconclusive = mostly about -30% to -63%; note: % is set by controls: 0 for no effect and ±100 for the full control effect
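Compounds are tested against tagged Six1 and Eya2 proteins bridged by glutathione donor and nickel acceptor beads; after a one-hour incubation at 37 °C without light, AlphaScreen emission is recorded.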
CtBP-E1A inh: blocks the CtBP interaction with E1A; AlphaScreen GST-E1A/His-CtBP binding, 1536-well; stronger effect = lower value; AID 651724; activity change, % (no concentration beside the values); hit rate 0.49% among 340,000; in the data active = activity change below about -65%; inconclusive = mostly about -30% to -63%; note: % is set by controls: 0 for no effect and ±100 for the full control effect
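AlphaScreen with 125 nM GST-E1A and 125 nM His-CtBP (5X stocks) in Tris pH 8.0, 300 mM NaCl, BSA, Tween 20, TCEP. Compounds preincubated 2 h at 37 deg C, then glutathione donor/nickel acceptor beads added for 1 h at 37 deg C in dark.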
HP1b chromo inh: inhibitors of HP1-beta chromodomain binding to methylated histone tails. AlphaScreen HP1-beta / biotin-H3K9me3 peptide binding. Potency, µM (series often up to 114 µM), without a hit: at the top dose activity change, negative = inhibition, actives largely listed as inhibitors. hit rate 0.56% among 390,000. AID 540317; note: potency is the fitted concentration of half-maximal effect; nearly all actives have a fitted effect of over 70% in size
Target sequence (P83916 whole entry, looked up): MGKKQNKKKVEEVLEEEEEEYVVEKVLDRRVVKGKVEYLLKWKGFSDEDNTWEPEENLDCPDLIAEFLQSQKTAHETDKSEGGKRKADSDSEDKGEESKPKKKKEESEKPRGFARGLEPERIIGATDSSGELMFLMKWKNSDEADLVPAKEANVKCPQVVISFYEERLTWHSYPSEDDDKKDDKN
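HP1-beta protein (50 nM final) preincubated 30 min at room temperature with biotinylated H3(1-18)K9me3 peptide (50 nM) in PBS pH 7.4, 0.01% Tween-20, then compound added for 30 min. AlphaScreen streptavidin donor/nickel chelate acceptor beads (10 ug/mL final), 30 min dark, luminescence read.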
The depositor's hits bear a star; u = inconclusive; x = not tested or not shown; [ ] = dose if it differs, or a comment. Only some compounds are listed: those with a hit (about 10% of all), similar ones and a draw of the others. Unless noted, calls come from the whole dose curve; as a rule, active = well fitted inhibition curve with a large enough effect; inconclusive = small, poorly fitted or top-dose-only effect; inactive = no such curve, though single readings can be large or run the other way.

SMILES | BAZ2B block | JMJD2A Tudor inh | G9a inh | Six1-Eya2 inh | CtBP-E1A inh | HP1b chromo inh
CCOC(=O)c1ccccc1NC(=O)c1cc2c(s1)-c1ccccc1SC2 | 74% | 55% | 133%[59 µM] | x | x | 97%
COc1ccc(N=Nc2cc(-c3ccccc3)ccc2O)cc1 | 10µM* | 13µM* | u | u | -69* | u
CCCC(=O)Nc1ccc(C(N)=O)cc1 | -16% | -16% | -12% | 0 | -2 | 29%
O=C(Oc1ccccc1C(=S)N1CCOCC1)c1cccc([N+](=O)[O-])c1 | -15% | u | 79µM* | -16 | 10 | 4%
COc1cccc(-n2c(SCC(=O)NCCC3=CCCCC3)nc3n[nH]c(C)c3c2=N)c1 | 8% | -17%[57.1 µM] | 34%[59 µM] | -79* | -70* | 34%
COc1ccccc1NC(=O)CN1CCSc2ccccc21 | -1% | -27% | u | -14 | 0 | 5%
CC(NC(=O)c1cc([N+](=O)[O-])cc([N+](=O)[O-])c1)c1ccc(-n2ccnc2)cc1 (configuration not stated) | u | -33% | u | -9 | -3 | 6%
CC1=NN(c2ccc(C(F)(F)F)cn2)C(=O)C1 | 8.9µM* | 79µM* | -7% | -68* | u | 40%
O=C(C1COc2ccccc2O1)N1CCCC1 (configuration not stated) | -12% | -8% | 1% | -1 | 1 | 33%
COc1ccc(CN2C(=O)c3cccnc3C2=O)cc1S(=O)(=O)N1CCCCC1 | u | -15% | -29% | 0 | x | 9%[57 µM]
COc1ccc(CNc2ncnc3cc(Cl)ccc23)cc1 | 14% | -4% | x | -1 | 3 | 40%
CC(=O)Nc1cccc(C(=O)NCc2ccc3c(c2)CCN3C(=O)c2ccc(F)cc2)c1 | -10% | -17% | -1%[59 µM] | x | x | 35%
O/C(=C\c1nc2ccccc2[nH]1)c1cccs1 | -30% | -29% | 25µM* | 10 | -4 | -3%[57 µM]
CCN(CC)CCCNC(=O)c1ccc2c(c1)NC(=O)C(CS(=O)(=O)Cc1ccc(F)cc1Cl)N2 (configuration not stated) | -10% | -18% | 10µM* | x | x | 11%
Cc1cc(C)n(-c2nc3ccccc3nc2Nc2cccc(C)c2C)n1 | 33% | 37% | 42%[59 µM] | x | x | 124%
O=C1C(Cl)=C(Nc2ccccc2O)C(=O)N1c1ccccc1 | u | 35µM* | 7.9µM* | -10 | -6 | u
CCCCCC(/C=N/Nc1ccc(S(=O)(=O)N2CCOCC2)cc1[N+](=O)[O-])=C\c1ccccc1 | u | u | 11µM* | -10 | -6 | u
COc1cccc(CN2CCNC(=O)C2CC(=O)NCCN2CCCCC2=O)c1 (configuration not stated) | 1% | 5% | u | -8 | -23 | 49%
S=C(NCc1ccccn1)NN=Cc1ccccn1 | x | 32µM* | x | -91* | -4 | -4%
O=C(N/N=C/c1ccccc1)c1cc[n+]([O-])cc1 | 0% | -13% | 4% | 6 | 2 | -7%
CCOC(=O)CN(Cc1ccccc1)C(C(=O)NC1CCCCC1)c1ccc(OC)cc1 (configuration not stated) | 2% | -20% | 0%[59 µM] | x | x | -7%
Clc1ccc(OCCCNCc2ccccc2)c(Br)c1 | u | 10µM* | 13µM* | 13 | 11 | -22%
CC(=O)/C(=N/Nc1ccccc1C)N1CCOCC1 | -2% | 56µM* | 1µM* | 4 | -11 | 1%
CCOC(=O)c1cc(CC)sc1N1C(=O)CC(Sc2ccccc2C(=O)O)C1=O (configuration not stated) | 63µM* | -26% | 1.8µM* | -3 | -7 | 24%
COc1cc(NC(=O)CCN2CCN(Cc3ccccc3)CC2)cc(OC)c1 | -31% | -5% | -3%[59 µM] | -2 | -2 | 13%
SMILES | BAZ2B block | JMJD2A Tudor inh | G9a inh | Six1-Eya2 inh | CtBP-E1A inh | HP1b chromo inh
O=S(=O)(c1ccc2nc(N3CCN(c4ccccc4F)CC3)ccc2c1)N1CCCCC1 | -16% | 5% | 18µM* | 9 | x | 17%[57 µM]
CCOc1ccccc1/C=C\c1nc(O)c([N+](=O)[O-])c(=O)[nH]1 | -17% | 13% | -10% | 2 | 8 | 22%
CC1=C(c2ccc(C(C)C)cc2)S(=O)(=O)N=C1N1CCC(C(=O)NCCc2ccco2)CC1 | -11% | -10% | -1%[59 µM] | x | x | -15%
Cn1c(NC(=O)/C=C/c2ccco2)cc(=O)n(C)c1=O | -2% | -5% | u | -24 | -12 | 33%
COc1cccc(CNC(=O)CN(C)S(=O)(=O)c2cnc[nH]2)c1 | 3% | -1% | 3%[59 µM] | 27 | 37 | 25%
Cc1ccc(NC(=O)CSc2nnc(-c3cc4occc4n3C)n2-c2ccccc2C)c(C)c1 | u | u | u | x | x | 5%
COc1ccc(CNC(=O)NCCc2c[nH]c3ccccc23)cc1 | u | -15% | 6% | -2 | -1 | 26%
O=C(OC1CCCCC1)c1ccc2c(c1)C1C=CCC1C(C(=O)O)N2 (configuration not stated) | 7.1µM* | x | u | x | x | x
O=C(NCc1ccco1)c1ccc([N+](=O)[O-])o1 | 45µM* | 56µM* | 45µM* | -14 | -1 | u
O=C(O)c1ccccc1CSc1ncccc1C(=O)O | -26% | 20µM* | 20µM* | 2 | 0 | 3%
COc1ccc(Cl)cc1NC(=O)C(C)N1Cc2ccccc2C1=O (configuration not stated) | 2% | 2% | -1%[59 µM] | x | x | 28%
N#C/C(=C\c1ccc(O)c(O)c1)C(=O)NCCc1ccccc1 | 11µM* | u | 9.5µM* | -17 | -21 | u
COc1cc(/C=C2\N=C(C)OC2=O)cc(OC)c1OC | -4% | -9% | 32µM* | 4 | 6 | 8%
CCCC[C@]12Cc3cc(C#N)ccc3C(O1)c1c(cc(C)n(Cc3ccccc3)c1=O)O2 | -20%[22.9 µM] | x | 8%[2.33 µM] | x | x | x
COc1ccc(-n2nc(C(=O)N3CCCC(C)C3)c3c4ccccc4n(C)c3c2=O)cc1Cl (configuration not stated) | x | -22% | -28%[59 µM] | x | x | 6%
COc1cc(/C=N/N2C(=O)CSC2=S)ccc1O | u | -46% | -15%[12.7 µM] | -23 | u | u
CCOC(=O)c1sc2nc3c(SCC(=O)O)cc(C(=O)c4cc(F)ccc4O)cn3c(=O)c2c1C | 35µM* | 40µM* | 79µM* | -8 | -1 | u
Cc1cc(Cl)ccc1OCC(=O)n1cc(C(=O)c2cc(Cl)ccc2O)cn1 | -8% | x | 79µM* | x | x | x
CCc1ccc(C2CC(=O)Nc3cc4c(cc32)OCO4)cc1 (configuration not stated) | -12% | -22% | u | x | x | 5%
CCN(CC)c1ccc(NC(=S)NC(=O)c2cccs2)cc1 | 10µM* | 18µM* | x | u | x | u
OC(COC(c1ccc(Cl)cc1)c1ccc(Cl)cc1)CN1CCN(c2ccccn2)CC1 (configuration not stated) | 50µM* | u | u | -15 | -9 | -5%

Compound activity: PubChem, National Center for Advancing Translational Sciences (NCATS)
